Compound activity deposited in PubChem BioAssay by National Center for Advancing Translational Sciences (NCATS).
CHX counter: Cycloheximide Counterscreen for Small Molecule Inhibitors of Shiga Toxin | cell reporter, cycloheximide protein synthesis inhibition counterscreen | max response, % | hit rate 12% among 300,000 | AID 2314, 2010; in the data active = max response mostly above about 13%, no sharp cut-off; inactive = mostly below about 14%; note: read at 38.3 µM for the half of the compounds with a filed dose
Shiga toxin inh: A qHTS for Small Molecule Inhibitors of Shiga Toxin; Vero cells, Shiga toxin protein synthesis inhibition reporter; inhibition, % at 38.7 µM; hit rate 9.2% among 290,000; in the data active = inhibition mostly above about 28%, no sharp cut-off; inactive = mostly below about 43%
VACV mCherry inh: qHTS for Stage-Specific Inhibitors of Vaccinia Orthopoxvirus: mCherry Reporter Primary qHTS; Vaccinia virus mCherry reporter infection, fluorescence; hit rate 0.63% among 310,000; Potency, µM (series often up to 36.5 µM), usual class: inhibitors; calls by dose curve; tested in A549 cells; note: nearly all actives have a fitted effect of over 35% in size
Vaccinia Venus: qHTS for Stage-Specific Inhibitors of Vaccinia Orthopoxvirus: Venus Reporter Primary qHTS; Vaccinia virus Venus reporter expression, fluorescence; Potency, µM (doses to about 36.5 µM), usual class: inhibitors; hit rate 0.46% among 330,000; calls by dose curve; tested in A549 cells; note: nearly all actives have a fitted effect of over 30% in size
Lassa entry inh: qHTS for Inhibitors of binding or entry into cells for Lassa Virus | Lassa virus pseudotype entry inhibition, cell reporter | Potency, µM (doses to about 37.9 µM), usual class: inhibitors | hit rate 1.2% among 300,000; calls by dose curve; tested in HEK293 cells; note: nearly all actives have a fitted effect of over 50% in size
Marburg entry inh: qHTS for inhibitors of binding or entry into cells for Marburg Virus; Marburg virus pseudotyped entry inhibition, cell reporter; hit rate 1.8% among 300,000; Potency, µM (top dose mostly 37.8 µM), most hits filed as inhibitors; calls by dose curve; tested in HEK293 cells
Large screens that a line does not name were inactive; ! = not confirmed by another sample. Many of the other results were omitted from the sample, so hits are more common in it than they were.

CCOC(=O)C1CCCN(CCC(=O)Nc2cccc(C)c2)C1 (stereo not given)	CHX counter 49, Shiga toxin inh 82
Cc1c(OCC(=O)N(C)c2ccccc2)ccc2c3c(c(=O)oc12)CCC3	CHX counter 24, Shiga toxin inh 74
COc1cc(C2Nc3ccccc3C(=O)N2c2ccccc2)ccc1O (stereo not given)	CHX counter 46.5, Shiga toxin inh 122.6, Marburg entry inh inconclusive (no result: VACV mCherry inh)
CCCC(=O)N1CCN(c2nc3ccc(F)cc3s2)CC1	none (no result: CHX counter, Shiga toxin inh, Marburg entry inh)
CCN(CC)c1ccc(Nc2nc(-c3cccnc3)cs2)cc1	CHX counter 36, Shiga toxin inh 118, Marburg entry inh inconclusive
CCSc1nnc(-c2cc(Br)ccc2NC(C)=O)c(=O)[nH]1	none
COc1cc(OC)cc(C(=O)Nc2cccc3nc(C)ccc23)c1	Lassa entry inh inconclusive, Marburg entry inh inconclusive
Cc1cccc(/C(N)=N/OC(=O)c2ccncc2)c1	CHX counter 46, Shiga toxin inh 68, Lassa entry inh inconclusive
O=C(CCN1C(=O)c2ccccc2C1=O)N1CCC(c2ccccc2)C1 (stereo not given)	CHX counter 21 (no result: VACV mCherry inh, Vaccinia Venus)
COc1cccc(NC(=O)CNC(=O)c2ccc(C)cc2)c1	none (no result: VACV mCherry inh, Vaccinia Venus, Lassa entry inh, Marburg entry inh)
Brc1ccccc1-c1nc(-c2ccccc2)no1	CHX counter 54.6, Shiga toxin inh 79.3 (no result: VACV mCherry inh, Vaccinia Venus, Lassa entry inh)
Nc1ccccc1NC(=O)NC(=O)c1ccccc1	CHX counter 41, Marburg entry inh inconclusive (no result: Shiga toxin inh)
O=S(=O)(Cc1ccccc1)N1CCN(Cc2ccc(Br)cc2)CC1	CHX counter 34.8, Shiga toxin inh 30.9
COc1cccc(C2C(C(=O)Nc3ccccc3)=C(C)Nc3nnnn32)c1OC (stereo not given)	none (no result: CHX counter, Shiga toxin inh, Marburg entry inh)
Cc1cccc(NC(=O)CSc2nc3c([nH]c4ccccc43)c(=O)n2C)c1	VACV mCherry inh inconclusive, Vaccinia Venus inconclusive, Lassa entry inh inconclusive (no result: Marburg entry inh)
O=S(=O)(Nc1cccc(-c2ccc(N3CCOCC3)nn2)c1)c1cc(C(F)(F)F)ccc1Cl	none (no result: CHX counter, Shiga toxin inh, Marburg entry inh)
CNC(=O)Oc1ccc2c(c1)[C@]1(C)CCN(C)[C@@H]1N2C	Marburg entry inh 0.282µM!
COc1cc(/C=N/NC(=O)Nc2ccccc2)ccc1OC(C)=O	CHX counter 39.4, Shiga toxin inh 53.2, Marburg entry inh inconclusive
COc1ccc(-c2ccn(-c3cccc(F)n3)n2)cc1	CHX counter 48, Shiga toxin inh 98, Lassa entry inh inconclusive, Marburg entry inh 10µM
Cc1cccc(N2C(=O)CCC2=O)c1	Marburg entry inh inconclusive
COc1ccc(-c2nc3ccccc3s2)cc1NC(C)=O	CHX counter 35, Shiga toxin inh 100, Marburg entry inh inconclusive
Cc1cc(C)n(CC(=O)NCc2ccccc2)c(=O)c1C#N	none (no result: VACV mCherry inh, Vaccinia Venus, Lassa entry inh, Marburg entry inh)
Cc1nc(N)nc(N)c1Oc1ccc(Cl)cc1	none (no result: CHX counter, Shiga toxin inh)
COc1ccc(N/N=C(\C#N)C(=N)N2CCOCC2)cc1	CHX counter 29 (no result: VACV mCherry inh, Vaccinia Venus, Lassa entry inh, Marburg entry inh)
CN(Cc1ccccc1)C(=O)c1cc2ccccc2o1	none
O=C(Nc1ccc(N2CCN(Cc3ccccc3)CC2)cc1)c1cccnc1	none (no result: VACV mCherry inh)
BrC(=C\c1ccccc1)/C=N/Nc1nc2ccccc2[nH]1	CHX counter 75, Shiga toxin inh 104, Lassa entry inh inconclusive, Marburg entry inh inconclusive
COc1ccccc1N1CCN(/N=C/c2ccc(OC)c(OC)c2OC)CC1	none
CC1=NN2C(=N)/C(=C\c3cc(C)n(-c4ccc(C)cc4)c3C)C(=O)N=C2S1	Marburg entry inh inconclusive
O=C(COC(=O)Cc1ccc(-c2ccccc2)cc1)NCc1ccc(F)cc1	CHX counter 15, Lassa entry inh inconclusive
CC1CCC(C(C)C)C(OCC(O)CN2CCOCC2)C1 (stereo not given)	Marburg entry inh inconclusive
N=c1c2c(n(Cc3ccc(Cl)cc3Cl)c3c1CCC3)CCCC2	Vaccinia Venus inconclusive, Lassa entry inh 4µM, Marburg entry inh inconclusive (no result: VACV mCherry inh)
Cc1ccc(NCC(=O)N/N=C\C(Br)=C\c2ccccc2)cc1	Lassa entry inh inconclusive
Cc1cccc(NC(=O)C2CCCN(c3nnc(-n4c(C)ccc4C)s3)C2)c1C (stereo not given)	none (no result: CHX counter, Shiga toxin inh)
CN(C(=O)c1ccc(NC(=O)Cc2ccc(NC(=O)C3CCN(C(=O)c4ccccc4)CC3)cc2)cc1)C1CCCC1	none (no result: CHX counter, Shiga toxin inh, Lassa entry inh, Marburg entry inh)
COc1ccc(/C(C)=N/NC(=O)c2ccccc2OCc2ccccc2)c(OC)c1	CHX counter 33, Shiga toxin inh 165, Marburg entry inh inconclusive
COc1ccc(CCNC(=O)c2c(C)nn(CC(C)C)c2Cl)cc1	VACV mCherry inh inconclusive, Lassa entry inh 2.2µM
Cc1c(C(=O)Nc2c(N)nc(SCC(=O)NCC3CCCO3)[nH]c2=O)cccc1[N+](=O)[O-] (stereo not given)	none
O=C(Nc1ccc(Nc2ccccc2)cc1)c1ccccc1F	CHX counter 33, Shiga toxin inh 74, VACV mCherry inh inconclusive, Marburg entry inh inconclusive
CC1(C)C(=O)C=C[C@]2(C)[C@H]3CC[C@@]4(C)[C@H](c5ccoc5)OC(=O)[C@H]5O[C@]54[C@]3(C)[C@H](O)C[C@@H]12	CHX counter 21, Lassa entry inh inconclusive, Marburg entry inh inconclusive
